Bioassay records (PubChem)
BCR signal inh: qHTS Assay to Find Inhibitors of Chronic Active B-Cell Receptor Signaling | AID 493014, 2011 | 340,000 compounds, 0.05% hits | ABC-DLBCL IkBa-CBG/CBR reporter, luminescence ratio, 4 h | Potency, µM (highest dose often 46.1 µM), most hits filed as inhibitors; active = well fitted inhibition curve with a large enough effect in the signal ratio, with a control signal flat, not every such curve was filed as active; inconclusive = small, poorly fitted or top-dose-only effect, or effect the other way, or a change in a side signal; the % refers to the signal ratio
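TMD8 ABC-DLBCL cells carrying doxycycline-inducible green luciferase fused to IkappaBalpha plus unfused red luciferase were exposed to compounds (up to 46 uM) for 4 hrs at 37C. Activity came from the overlap-corrected green/red luminescence ratio.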
IL2 activator: qHTS of IL-2 Activators | activation, % (series mostly up to about 46 µM) | IL-2 activation reporter assay, cell-based qHTS; stimulated with anti-CD3/CD4/CD28 beads; in transgenic mouse T cells | AID 652025, 2013 | 360,000 compounds, 0.065% hits; in the data active = activation above about 50%; inconclusive = mostly about 30% to 49%
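Screening format: compound pinned onto unstimulated transgenic mouse T cells, 60 min incubation, then anti-CD3/anti-CD4/anti-CD28 bead stimulation for 18 hours at 37 degrees C, followed by EGFP and DsRed detection.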
PTHR1 ag: qHTS for PTHR1 Agonists: Primary Screen; Parathyroid hormone/parathyroid hormone-related peptide receptor (Homo sapiens), Q03431; Potency, µM (top dose mostly 115 µM), actives largely listed as activators; HEK293 GP2 PTHR1 cells, GloSensor cAMP luminescence, 1 h; 410,000 compounds, 0.075% hits; also: nearly all actives have a fitted effect of over 55% in size
Target sequence (Q03431 whole entry, looked up): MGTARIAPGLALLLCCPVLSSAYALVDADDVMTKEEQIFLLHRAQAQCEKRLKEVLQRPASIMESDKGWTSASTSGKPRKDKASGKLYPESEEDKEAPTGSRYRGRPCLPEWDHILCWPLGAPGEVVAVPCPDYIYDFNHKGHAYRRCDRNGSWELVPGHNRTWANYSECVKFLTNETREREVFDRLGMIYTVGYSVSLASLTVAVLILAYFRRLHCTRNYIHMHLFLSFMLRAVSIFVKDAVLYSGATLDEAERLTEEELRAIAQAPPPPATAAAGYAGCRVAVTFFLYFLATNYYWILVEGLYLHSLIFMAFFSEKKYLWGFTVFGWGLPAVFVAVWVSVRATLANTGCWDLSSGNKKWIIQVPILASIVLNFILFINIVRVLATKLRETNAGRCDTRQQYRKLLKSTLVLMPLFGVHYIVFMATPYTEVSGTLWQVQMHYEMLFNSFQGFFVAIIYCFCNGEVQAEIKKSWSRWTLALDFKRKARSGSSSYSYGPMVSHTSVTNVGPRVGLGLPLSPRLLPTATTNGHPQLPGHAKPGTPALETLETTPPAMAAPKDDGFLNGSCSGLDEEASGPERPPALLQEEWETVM
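HEK-293-derived GP2 cells expressing PTHR1 and a GloSensor cAMP reporter, 3,000/well, plated overnight, given luciferin plus IBMX (each 0.5 mM as added) for 1 h at 37 °C, then compound for 1 h at 37 °C. Luminescence was read after 15 min at room temperature.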
BRCA1 expr up: qHTS Assay to Identify Small Molecule Activators of BRCA1 Expression | MCF7-BRCA1-FFLuc reporter, luminescence, 48 h; response scale: scaled: vehicle 0%, 10 µM genistein 100% | 380,000 compounds, 1.1% hits | Potency, µM (titrated, usually from 46.1 µM), most hits filed as activators; also: nearly all actives have a fitted effect of over 80% in size
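MCF7-BRCA1-FFLuc cells, 2000/well in phenol-red-free MEM, attached 2 h then treated 48 h at 37 C. Luciferase luminescence read 15 min after reagent; normalized to genistein maximum activation (10microM) and DMSO, concentration-response fitted.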
TCR activator: Activators of T cell receptors: qHTS campaign; primary human leukocytes, anti-CD3, IL-2 HTRF, 48 h; Potency, µM (series often up to 9.22 µM), actives largely listed as activators; 330,000 tested, under 10 active
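IL-2 produced over 48 hr by a-CD3 bead-stimulated primary human leukocytes exposed to compounds was detected with a homogeneous time-resolved FRET immunoassay, 665nm acceptor signal after 320nm excitation.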
Mito fusion yeast: qHTS Assay for Small Molecule Inhibitors of Mitochondrial Division or Activators of Mitochondrial Fusion. S. cerevisiae fusion-defective mutant growth rescue, CellTiterGlo 48 h. Potency, µM (highest dose often 46.1 µM), usual class: activators. 320,000 compounds, 0.23% hits; also: nearly all actives have a fitted effect of over 45% in size
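Compounds are tested for their ability to restore growth of mitochondrial fusion-defective yeast strains at non-permissive 37C in YPEG medium over 48 hours. Viability is quantified by luciferase luminescence.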
Hits are given with their value; 0 = inactive; ? = inconclusive; - = not tested or not shown; ! = a repeat was not active. Only some compounds are listed: those with a hit (about 1.3% of all), similar ones and a draw of the others. Unless noted, calls follow the shape of the dose curve; as a rule, active = well fitted curve in the direction sought with a large enough effect; inconclusive = small, poorly fitted or top-dose-only effect, or another doubt; inactive = no such curve, though single readings can be large; an effect the other way counts as inactive or inconclusive.

SMILES	BCR signal inh	IL2 activator	PTHR1 ag	BRCA1 expr up	TCR activator	Mito fusion yeast
CN(C)c1ccc(NC(=O)Nc2ccc3c(c2)nnn3C)cc1	0	0	0	?	0	0
COc1ccc(NC(=O)c2ccc(COc3ccccc3)o2)cc1	0	0	0	0	-	0
COc1ccc(C(=O)NCCSC2CCCCC2)cc1	?	0	0	1.8µM	0	0
Cc1ccccc1C(N)c1ccncc1 (stereo not drawn)	0	0	0	0	-	0
Cc1cc(Nc2ccc(Br)cc2F)n2nc(C)nc2n1	0	0	0	0	0	0
Cc1cccn2c(=O)c3cc(C(=O)NC4CCCCC4)c(=N)n(Cc4ccc(F)cc4)c3nc12	0	154	0	0	0	0
CC(/C=N/Nc1nnc(C)c(=O)[nH]1)=C\c1ccccc1	0	0	0	10µM	0	0
COc1ccc(Cc2nc3ccc(C(=O)NC(C)C)cc3o2)cc1	-	0	0	0	0	-
O=[N+]([O-])c1ccc2c(c1)/C(=C/c1ccc(C=S)cc1)C=C2	-	-	-	0	-	-
CCCCOc1ccc(C2CCC(C(C)=O)C(C)C2)cc1 (stereo not drawn)	0	0	0	10µM	0	0
N/C(=N\OC(=O)c1ccccc1F)c1ccc([N+](=O)[O-])cc1	?	0	0	2.8µM	0	0
c1ccc(COc2ccc(-c3csnn3)cc2)cc1	?	0	0	5.6µM	0	0
CCN1C(=O)[C@H]2[C@@H](c3ccc(-c4cccc(Cl)c4)cc3)N[C@@](C)(C(=O)OC)[C@H]2C1=O	0	0	0	0	0	22µM
COc1ccccc1CC(=O)NO	-	-	-	0	-	-
Cc1ccc2c(c1)sc1nc(=O)n(-c3cccc(Cl)c3)c(=O)n12	?	0	0	1.41µM	0	0
COC(=O)c1c(-c2ccccc2)csc1NC(=O)c1ccco1	?	0	0	5.01µM	0	0
Cc1nnc(NC(=O)CSc2cn(CCNC(=O)c3ccccc3)c3ccccc23)s1	0	0	0	0	0	0
CC(=O)NC(Cc1ccc(I)cc1)C(=O)NCC(N)C(=O)c1ccccc1 (stereo not drawn)	-	-	-	0	-	-
CCc1c(C)sc(NC(=O)Cc2ccccc2OC)c1C(=O)N1CCOCC1	0	0	0	0	0	0
Cc1[nH]c2ccccc2c1C(=O)C(=O)Nc1ccc2c(c1)OCO2	?	0	0	2.5µM	0	0
COc1ccc(NC(=O)c2oc3ccccc3c2NC(=O)Cc2coc3c(C)c(C)ccc23)cc1	-	-	0	-	-	-
O=C(Nc1cccc(-c2ccc(N3CCOCC3)nn2)c1)c1ccccc1Cl	0	0	0	2.5µM	0	0
Cn1c(=O)[nH]c2nnc(-c3ccc(Cl)c(Cl)c3)nc2c1=O	?	0	0	0	0	2.51µM
CCNC(=S)NNC(=O)c1cc(-c2cccc(OCC)c2)nc2ccccc12	?	0	0	?	-	0
COc1ccc(-c2cn(CC3CCCCC3)nn2)cc1	0	0	0	?	0	0
SMILES	BCR signal inh	IL2 activator	PTHR1 ag	BRCA1 expr up	TCR activator	Mito fusion yeast
O=C(NCc1ccccn1)c1ccc([N+](=O)[O-])cc1	0	0	0	0	0	0
Cc1ccc(S(=O)(=O)Nc2ccc(N=Nc3ccc(O)cc3)cc2)cc1	?	0	0	0	0	20µM
COc1cc2nc(N3CCCN(C)CC3)nc(N3CCN(C)CC3)c2cc1OC	-	-	-	0	-	-
O=C(NCCSC1CCCCC1)c1ccccc1	0	0	0	?	0	0
Cc1cc(NS(=O)(=O)c2ccc(NC(=O)c3ccccc3F)cc2)no1	0	0	0	0	0	-
COc1cccc(NC(=O)NCCC2=CCCCC2)c1	0	0	0	5µM	0	0
COc1cccc2oc3cc(C#Cc4ccccn4)ccc3c(=O)c12	?	0	0	8.9µM	0	0
O=C1C(=O)C(c2ccc(O)cc2O)Oc2cc(O)cc(O)c21 (stereo not drawn)	-	-	-	0	-	-
CCN(CC)CCCNC(=O)CCC(=O)Nc1ccc2nc(N3CCC(C)CC3)cc(C)c2c1	0	0	0	0	0	0
O=C(OCC(=O)N1CCN(c2ccccc2)CC1)c1ccccc1[N+](=O)[O-]	?	0	0	13µM	0	0
CC1CCCC(NC(=O)c2ccc3c(c2)OCCO3)C1C (stereo not drawn)	?	0	0	7.08µM	0	0
Brc1ccc(CNc2ccc3ncccc3c2)cc1	0	0	0	8.9µM	0	0
COc1ccccc1C(C)NCC(=O)c1c(C)[nH]c2ccccc12 (stereo not drawn)	-	-	-	0	-	-
O=C(Nc1ccc(-c2nc3cccnc3s2)cc1)c1ccc(Cl)nc1	?	0	0	1.8µM	0	0
CCN(CC(=O)Nc1ccc2c(c1)OCCO2)c1nc(-c2cccnc2)nc2ccccc12	0	0	0	0	0	0
C=C1C=C(C(F)F)n2ncc(C(=O)N3CCCCC3)c2N1	-	-	-	0	-	-
CC1CC1C(=O)Nc1ccc(-c2ccccc2)cc1 (stereo not drawn)	?	0	0	2.51µM	0	?
COc1ccc(S(=O)(=O)N2CCN(Cc3nc4ccc(C)cc4o3)CC2)cc1	-	-	0	-	-	-
Clc1ccc(-c2cc(COc3ccccc3)on2)cc1	?	0	0	10µM	0	0
CNc1c(Cl)cc(/C=C2\C=Cc3ccccc32)cc1Cl	-	-	-	0	-	-
CN(C)c1nc(F)c(F)c(S(=O)(=O)c2ccccc2)c1F	0	0	0	0	0	0
O=C(Cn1cc2c(n1)CCCCC2)NC1CCCCCC1	0	0	0	8.9µM	0	0
O=C(c1cnc(N2CCCCC2)c2ccccc12)N1CCN(c2ccc(Cl)cc2)CC1	-	-	0	-	-	-
CC(C)N1CN=C(Nc2nc3ccccc3o2)NC1	0	0	0	?	0	0
CCOc1ccc(-c2nc(CSc3nnc(N)s3)cs2)cc1	0	0	0	4µM	0	0
COc1ccc2[nH]c(C(=O)Nc3ccc(C)c(F)c3)cc2c1	?	0	0	3.5µM	0	0
COc1ccc(C(=O)Nc2cc(C)c(NC(=O)c3ccccn3)cn2)cc1	0	0	0	?	0	0
c1ccc(CCCc2nc(-c3cccnc3)no2)cc1	?	0	0	0	0	0
CCCc1cc2c(=O)c(-c3ccccn3)coc2cc1OC	0	0	0	5.6µM	0	0
